# Active and inactive are the calls of the source. Rule for the calls: active = hit-call score of the fitted dose curve at least 0.9, where 1 is the maximum; inactive = score below 0.9.
# What was measured:
# Settings in all cases: mRNA level, 48 h; actives raise or lower the signal
# [1] = read-out: Cytochrome P450 (CYP2B6), CYP2B6 (gene 1555); experiment: LTEA_HepaRG_CYP2B6: Life Technologies and Expression Analysis (LTEA) Assay for Cytochrome P450 (CYP2B6) using HepaRG (AID 2283481)
# Outline: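 HepaRG cells plated 48 h, switched to serum-free induction medium, then dosed 48 h (8 points, half-log from 100 uM, 0.5% DMSO). RNA isolated; CYP2B6 expression measured by qRT-PCR; gain or loss fitted relative to DMSO.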
# [2] = read-out: Cytochrome P450 2C19 (Homo sapiens) (UniProt P33261); experiment: LTEA_HepaRG_CYP2C19: Life Technologies and Expression Analysis (LTEA) Assay for CYP2C19 using HepaRG (AID 2283482)
# Outline: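 Transcript levels of CYP2C19 were quantified by qRT-PCR after HepaRG cells were treated for 48 hours with test chemicals up to 100 uM (eight half-log concentrations, 0.5% DMSO vehicle). Gain or loss of signal was fitted relative to DMSO.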
# CYP2C8 (gene 1558) = experiment: LTEA_HepaRG_CYP2C8: Life Technologies and Expression Analysis (LTEA) Assay for CYP2C8 using HepaRG (AID 2283483)
# Outline: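 This is a transcriptional endpoint in HepaRG cultures: 48 h exposure, highest concentration 100 uM. CYP2C8 mRNA is quantified by TaqMan qRT-PCR.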
# CYP2C9 (gene 1559) = experiment: LTEA_HepaRG_CYP2C9: Life Technologies and Expression Analysis (LTEA) Assay for CYP2C9 using HepaRG (AID 2283484)
# Outline: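 Eight-point concentration-response (highest 100 uM, half-log dilutions) in HepaRG cells for 48 h; CYP2C9 expression by qRT-PCR normalized to ACTB, GAPDH, POLR2A. Bidirectional fit, DMSO baseline.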
# CYP2E1 (gene 1571) = experiment: LTEA_HepaRG_CYP2E1: Life Technologies and Expression Analysis (LTEA) Assay for CYP2E1 using HepaRG (AID 2283485)
# Outline: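 Assay uses 48 h exposure of HepaRG hepatic cells, eight concentrations to 100 uM. Expression of CYP2E1 is quantified by TaqMan qRT-PCR with ACTB, GAPDH and POLR2A normalization; curves fitted in both directions relative to vehicle.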
# CYP4A11 (gene 1579) = experiment: LTEA_HepaRG_CYP4A11: Life Technologies and Expression Analysis (LTEA) Assay for CYP4A11 using HepaRG (AID 2283486)
# Outline: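 HepaRG, 48 h chem exposure, 8 conc (100 uM top, half-log), 0.5% DMSO vehicle; qRT-PCR readout, housekeeping-gene normalized; bidirectional curve fit vs DMSO baseline.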
# [3] = read-out: Cytochrome P450 3A4 (Homo sapiens) (UniProt P08684); experiment: LTEA_HepaRG_CYP3A4: Life Technologies and Expression Analysis (LTEA) Assay for CYP3A4 using HepaRG (AID 2283487)
# Outline: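 In a human hepatic line (HepaRG), duplicate wells were treated 48 h with up to 100 uM chemical in half-log dilutions. Endpoint: CYP3A4 mRNA induction or loss relative to 0.5% DMSO vehicle, by qRT-PCR.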
# [4] = read-out: DNA damage-inducible transcript 3 (DDIT3), DDIT3 (gene 1649); experiment: LTEA_HepaRG_DDIT3: Life Technologies and Expression Analysis (LTEA) Assay for DNA damage-inducible transcript 3 (DDIT3) using HepaRG (AID 2283488)
# Outline: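 Eight-point concentration-response (100 uM highest, half-log dilutions) in HepaRG, 48 h, duplicate wells. Endpoint: qRT-PCR mRNA, normalized (ACTB, GAPDH, POLR2A), bidirectional fitting with DMSO as baseline.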
# [5] = read-out: Early growth response protein 1 (EGR1) transcription factor, EGR1 (gene 1958); experiment: LTEA_HepaRG_EGR1: Life Technologies and Expression Analysis (LTEA) Assay for Early growth response protein 1 (EGR1) transcription factor using HepaRG (AID 2283490)
# Outline: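 EGR1 expression change in human HepaRG after 48 h chemical exposure, assessed by housekeeping-normalized qRT-PCR; concentration-response up to 100 uM, fitted in both directions against DMSO controls.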
# [6] = read-out: Ezrin (EZR), EZR (gene 7430); experiment: LTEA_HepaRG_EZR: Life Technologies and Expression Analysis (LTEA) Assay for Ezrin (EZR) using HepaRG (AID 2283491)
# Outline: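 Gain or loss of EZR mRNA is scored relative to 0.5% DMSO in human HepaRG cultures treated 48 h with test chemicals in duplicate, eight half-log concentrations from 100 uM.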
# CYP3A5 (gene 1577) = experiment: LTEA_HepaRG_CYP3A5: Life Technologies and Expression Analysis (LTEA) Assay for CYP3A5 using HepaRG (AID 2283493)
# Outline: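 Readout was CYP3A5 mRNA by qRT-PCR. HepaRG cultures were exposed for 48 h in serum-free induction medium to chemicals at up to 100 uM, and responses were fitted in both directions relative to DMSO vehicle.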
# [7] = read-out: Cytochrome P450 4A22 (Homo sapiens) (UniProt Q5TCH4); experiment: LTEA_HepaRG_CYP4A22: Life Technologies and Expression Analysis (LTEA) Assay for Cytochrome P450 4A22 (CYP4A22) using HepaRG (AID 2283495)
# Outline: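 Readout is CYP4A22 transcript induction or loss, quantified by qRT-PCR and normalized to ACTB, GAPDH and POLR2A. Human HepaRG cells receive test chemicals for 48 h at eight half-log concentrations from 100 uM in 0.5% DMSO.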
# [8] = read-out: Cytochrome P450 7A1 (Homo sapiens) (UniProt P22680); experiment: LTEA_HepaRG_CYP7A1: Life Technologies and Expression Analysis (LTEA) Assay for Cytochrome P450 7A1 (CYP7A1) using HepaRG (AID 2283496)
# Outline: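 Using 0.5% DMSO as vehicle and baseline, chemicals were tested in duplicate over an 8-point range from 100 uM on HepaRG cells for 48 h; qRT-PCR signals were normalised to ACTB, GAPDH and POLR2A.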
# [9] = read-out: Glutathione S-Transferase (GSTA2), GSTA2 (gene 2939); experiment: LTEA_HepaRG_GSTA2: Life Technologies and Expression Analysis (LTEA) Assay for Glutathione S-Transferase (GSTA2) using HepaRG (AID 2283497)
# Outline: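 Oxidative-stress marker GSTA2 is quantified by TaqMan qRT-PCR in HepaRG cultures treated 48 h across an eight-point range to 100 uM. Expression is normalized to endogenous controls and compared with 0.5% DMSO vehicle.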
# [10] = read-out: Glutamate-cysteine ligase catalytic (GCLC), GCLC (gene 2729); experiment: LTEA_HepaRG_GCLC: Life Technologies and Expression Analysis (LTEA) Assay for Glutamate-cysteine ligase catalytic (GCLC) using HepaRG (AID 2283498)
# Outline: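 Oxidative-stress marker GCLC is measured as mRNA change in human HepaRG liver cells after 48 h chemical treatment in 0.5% DMSO, eight concentrations from 100 uM. Activity is fitted bidirectionally against vehicle.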
# [11] = read-out: growth arrest and DNA damage 45 (GADD45G), GADD45G (gene 10912); experiment: LTEA_HepaRG_GADD45G: Life Technologies and Expression Analysis (LTEA) Assay for growth arrest and DNA damage 45 (GADD45G) using HepaRG (AID 2283499)
# Outline: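 Gain or loss of GADD45G mRNA, quantified by TaqMan qRT-PCR against three housekeeping genes, is fitted in both directions relative to 0.5% DMSO. Human HepaRG cultures receive test chemical for 48 h at up to 100 uM.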
# [12] = read-out: Glutamate-cysteine ligase regulatory (GCLM), GCLM (gene 2730); experiment: LTEA_HepaRG_GCLM: Life Technologies and Expression Analysis (LTEA) Assay for Glutamate-cysteine ligase regulatory (GCLM) using HepaRG (AID 2283500)
# Outline: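 In this multiplexed HepaRG gene-expression assay, GCLM mRNA change after 48 h treatment (8 concentrations, max 100 uM) was scored against DMSO by bidirectional curve fitting.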
# [13] = read-out: Pro-epidermal growth factor (Homo sapiens) (UniProt P01133); experiment: LTEA_HepaRG_EGF: Life Technologies and Expression Analysis (LTEA) Assay for Epidermal growth factor (EGF) using HepaRG (AID 2283489)
# Outline: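 HepaRG, 48 h dosing, 100 uM top, half-log x8, 0.5% DMSO. Readout: TaqMan qRT-PCR (Fluidigm array), housekeeping-normalized. Gain or loss of signal fit vs DMSO.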
# [14] = read-out: Fatty Acid-Binding Protein 1 (FABP1), FABP1 (gene 2168); experiment: LTEA_HepaRG_FABP1: Life Technologies and Expression Analysis (LTEA) Assay for Fatty Acid-Binding Protein 1 (FABP1) using HepaRG (AID 2283494)
# Outline: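 Values reflect bidirectional concentration-response fitting of FABP1 mRNA change against 0.5% DMSO controls. Human HepaRG cultures received eight half-log doses (top 100 uM) for 48 h; expression quantified by TaqMan qRT-PCR with housekeeping-gene normalization.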
# [15] = read-out: Cytochrome P450 3A7 (Homo sapiens) (UniProt P24462); experiment: LTEA_HepaRG_CYP3A7: Life Technologies and Expression Analysis (LTEA) Assay for CYP3A7 using HepaRG (AID 2283492)
# Outline: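 Human HepaRG liver cells, 48 h post-plating, switched to serum-free induction medium and exposed in duplicate for 48 h. Dosing: 100 uM top, half-log dilutions, 8 points, 0.5% DMSO vehicle. Read-out: CYP3A7 mRNA, gain or loss fitted against DMSO baseline.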
# Chain of Cytochrome P450 2C19 (Homo sapiens) (P33261 whole entry, looked up): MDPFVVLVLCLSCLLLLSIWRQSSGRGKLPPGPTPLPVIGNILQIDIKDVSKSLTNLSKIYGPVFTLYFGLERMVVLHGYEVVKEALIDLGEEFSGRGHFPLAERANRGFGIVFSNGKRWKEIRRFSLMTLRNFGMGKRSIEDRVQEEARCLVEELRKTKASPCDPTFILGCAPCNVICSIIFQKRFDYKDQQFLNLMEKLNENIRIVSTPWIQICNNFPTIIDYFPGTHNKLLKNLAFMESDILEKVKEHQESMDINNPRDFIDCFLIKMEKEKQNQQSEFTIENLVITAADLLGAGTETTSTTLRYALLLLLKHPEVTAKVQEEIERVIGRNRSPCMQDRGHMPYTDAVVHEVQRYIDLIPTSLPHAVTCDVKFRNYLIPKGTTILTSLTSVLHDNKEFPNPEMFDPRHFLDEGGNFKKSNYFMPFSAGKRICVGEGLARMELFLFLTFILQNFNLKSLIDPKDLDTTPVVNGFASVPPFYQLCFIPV
# Chain of Cytochrome P450 3A4 (Homo sapiens) (P08684 whole entry, looked up): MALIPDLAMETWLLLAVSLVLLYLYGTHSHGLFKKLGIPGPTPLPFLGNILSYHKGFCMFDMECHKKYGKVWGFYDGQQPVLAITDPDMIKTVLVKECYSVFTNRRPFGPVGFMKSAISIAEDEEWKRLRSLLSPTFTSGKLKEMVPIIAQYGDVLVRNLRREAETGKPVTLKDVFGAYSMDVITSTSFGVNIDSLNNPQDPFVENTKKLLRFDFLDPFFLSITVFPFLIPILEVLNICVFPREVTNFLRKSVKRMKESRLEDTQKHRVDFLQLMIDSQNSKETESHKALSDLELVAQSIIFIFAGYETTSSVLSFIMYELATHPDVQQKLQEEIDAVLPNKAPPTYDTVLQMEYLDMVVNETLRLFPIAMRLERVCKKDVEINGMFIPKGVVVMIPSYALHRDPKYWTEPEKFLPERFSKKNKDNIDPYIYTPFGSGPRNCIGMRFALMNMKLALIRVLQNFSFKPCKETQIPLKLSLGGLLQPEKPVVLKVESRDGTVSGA
# Chain of Cytochrome P450 3A7 (Homo sapiens) (P24462 whole entry, looked up): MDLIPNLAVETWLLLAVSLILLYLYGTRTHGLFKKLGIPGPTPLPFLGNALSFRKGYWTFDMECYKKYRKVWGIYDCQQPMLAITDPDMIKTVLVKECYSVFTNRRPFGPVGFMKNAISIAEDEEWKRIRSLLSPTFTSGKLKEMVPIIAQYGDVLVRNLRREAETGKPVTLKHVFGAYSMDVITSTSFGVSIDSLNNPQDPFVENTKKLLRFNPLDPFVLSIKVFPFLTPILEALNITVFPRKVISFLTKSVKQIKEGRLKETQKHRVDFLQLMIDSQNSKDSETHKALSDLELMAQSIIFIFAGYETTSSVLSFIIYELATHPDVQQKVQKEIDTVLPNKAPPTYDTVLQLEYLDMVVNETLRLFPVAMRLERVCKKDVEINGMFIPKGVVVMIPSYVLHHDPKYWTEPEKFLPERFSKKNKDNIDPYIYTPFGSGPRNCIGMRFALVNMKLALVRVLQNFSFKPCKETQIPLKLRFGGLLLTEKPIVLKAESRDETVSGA
smiles,measurement,setting,value
O=c1n(Cl)c(=O)n(Cl)c(=O)n1Cl,outcome,[1],inactive
same,outcome,[2],inactive
same,outcome,CYP2C8 (gene 1558),inactive
same,outcome,CYP2C9 (gene 1559),inactive
same,outcome,CYP2E1 (gene 1571),inactive
same,outcome,CYP4A11 (gene 1579),inactive
same,outcome,[3],inactive
same,outcome,[4],inactive
same,outcome,[5],inactive
same,outcome,[6],inactive
same,outcome,CYP3A5 (gene 1577),inactive
same,outcome,[7],inactive
same,outcome,[8],inactive
same,outcome,[9],inactive
same,outcome,[10],inactive
same,outcome,[11],inactive
same,outcome,[12],inactive
CCN(CC)c1nc(C)cc(OP(=S)(OC)OC)n1,AC50,[1],2.79 µM (active)
same,AC50,[2],12.1 µM (active)
same,outcome,CYP2C8 (gene 1558),inactive
same,outcome,CYP2C9 (gene 1559),inactive
same,AC50,CYP2E1 (gene 1571),37.4 µM (active)
same,outcome,CYP4A11 (gene 1579),inactive
same,AC50,[3],10.9 µM (active)
same,outcome,[4],inactive
same,outcome,[13],inactive
same,outcome,[5],inactive
same,outcome,[6],inactive
same,outcome,CYP3A5 (gene 1577),inactive
same,outcome,[7],inactive
same,outcome,[9],inactive
same,outcome,[10],inactive
same,outcome,[11],inactive
same,outcome,[12],inactive
CSC(=O)c1c(C(F)F)nc(C(F)(F)F)c(C(=O)SC)c1CC(C)C,AC50,[1],11.8 µM (active)
same,AC50,[2],12.2 µM (active)
same,AC50,CYP2C8 (gene 1558),11.5 µM (active)
same,AC50,CYP2C9 (gene 1559),87 µM (active)
same,AC50,CYP2E1 (gene 1571),53.7 µM (active)
same,AC50,CYP4A11 (gene 1579),87.3 µM (active)
same,AC50,[3],2.51 µM (active)
same,outcome,[4],inactive
same,outcome,[13],inactive
same,outcome,[5],inactive
same,outcome,[6],inactive
same,outcome,CYP3A5 (gene 1577),inactive
same,AC50,[7],80.7 µM (active)
same,outcome,[8],inactive
same,AC50,[9],88.2 µM (active)
same,outcome,[10],inactive
same,AC50,[11],65.3 µM (active)
same,outcome,[12],inactive
CC(C)=CC1C(C(=O)OCc2coc(Cc3ccccc3)c2)C1(C)C (configuration not stated),AC50,[1],20.1 µM (active)
same,AC50,[2],15.5 µM (active)
same,outcome,CYP2C8 (gene 1558),inactive
same,outcome,CYP2C9 (gene 1559),inactive
same,AC50,CYP2E1 (gene 1571),39.1 µM (active)
same,AC50,CYP4A11 (gene 1579),50 µM (active)
same,outcome,[4],inactive
same,outcome,[13],inactive
same,outcome,[5],inactive
same,outcome,[6],inactive
same,outcome,CYP3A5 (gene 1577),inactive
same,outcome,[14],inactive
same,outcome,[7],inactive
same,outcome,[8],inactive
same,outcome,[9],inactive
same,outcome,[10],inactive
same,outcome,[11],inactive
same,outcome,[12],inactive
CNC(=O)N(C)c1nnc(C(C)(C)C)s1,AC50,[1],31.6 µM (active)
same,outcome,[2],inactive
same,outcome,CYP2C8 (gene 1558),inactive
same,outcome,CYP2C9 (gene 1559),inactive
same,outcome,CYP4A11 (gene 1579),inactive
same,outcome,[3],inactive
same,outcome,[4],inactive
same,outcome,[13],inactive
same,outcome,[5],inactive
same,outcome,[6],inactive
same,outcome,[15],inactive
same,outcome,CYP3A5 (gene 1577),inactive
same,outcome,[7],inactive
same,outcome,[9],inactive
same,outcome,[10],inactive
same,outcome,[11],inactive
same,outcome,[12],inactive

# — PubChem BioAssay (EPA / NIEHS)
